Source: ChEMBL document CHEMBL1961873, “Compounds: GSK PKIS; Assays: Nanosyn kinase panel” (2012)
Values joined by “and” are separate entries in the source; they are usually repeats but may differ in a detail not shown here. Identical values can stand only once.

How the values were obtained:
[1] = target: Tyrosine-protein kinase receptor UFO (Homo sapiens) (UniProt P30530); conditions: at 1 µM
[2] = target: Tyrosine-protein kinase Blk (Homo sapiens) (UniProt P51451); conditions: at 0.1 µM
[3] = target: Tyrosine-protein kinase Blk (Homo sapiens) (UniProt P51451); conditions: at 1 µM
[4] = target: T1, Cytoplasmic tyrosine-protein kinase BMX (Homo sapiens) (UniProt P51813); conditions: at 0.1 µM
T1 sequence (whole entry): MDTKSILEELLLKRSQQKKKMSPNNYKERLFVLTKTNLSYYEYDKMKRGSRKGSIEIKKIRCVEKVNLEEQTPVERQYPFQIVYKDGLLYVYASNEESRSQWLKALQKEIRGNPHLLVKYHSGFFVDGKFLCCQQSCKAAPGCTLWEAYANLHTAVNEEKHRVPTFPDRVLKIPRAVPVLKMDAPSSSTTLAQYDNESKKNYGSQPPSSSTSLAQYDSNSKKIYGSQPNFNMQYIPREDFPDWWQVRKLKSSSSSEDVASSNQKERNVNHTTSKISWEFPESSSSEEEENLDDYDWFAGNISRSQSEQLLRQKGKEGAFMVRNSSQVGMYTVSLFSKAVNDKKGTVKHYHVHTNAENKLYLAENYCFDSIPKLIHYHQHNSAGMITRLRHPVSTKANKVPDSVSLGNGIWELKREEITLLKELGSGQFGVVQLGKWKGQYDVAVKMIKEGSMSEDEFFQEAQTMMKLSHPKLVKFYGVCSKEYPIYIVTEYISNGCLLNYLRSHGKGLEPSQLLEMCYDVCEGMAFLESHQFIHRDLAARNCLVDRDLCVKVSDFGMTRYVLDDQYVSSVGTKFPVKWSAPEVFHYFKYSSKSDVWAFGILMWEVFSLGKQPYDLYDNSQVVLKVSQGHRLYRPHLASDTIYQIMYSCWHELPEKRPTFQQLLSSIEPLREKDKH

[5] = target: T1, Cytoplasmic tyrosine-protein kinase BMX (Homo sapiens); conditions: at 1 µM
[6] = target: Protein-tyrosine kinase 6 (Homo sapiens) (UniProt Q13882); conditions: at 0.1 µM
[7] = target: Protein-tyrosine kinase 6 (Homo sapiens) (UniProt Q13882); conditions: at 1 µM
[8] = target: Tyrosine-protein kinase BTK (Homo sapiens) (UniProt Q06187); conditions: at 0.1 µM
[9] = target: Tyrosine-protein kinase BTK (Homo sapiens) (UniProt Q06187); conditions: at 1 µM
[10] = target: Tyrosine-protein kinase CSK (Homo sapiens) (UniProt P41240); conditions: at 0.1 µM;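 also: value given is the averaged percent inhibition of CSK kinase activity, from the GSK PKIS kinase inhibitor set screening panel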
Tyrosine-protein kinase CSK (Homo sapiens), sequence (P41240 2-450 limits assumed): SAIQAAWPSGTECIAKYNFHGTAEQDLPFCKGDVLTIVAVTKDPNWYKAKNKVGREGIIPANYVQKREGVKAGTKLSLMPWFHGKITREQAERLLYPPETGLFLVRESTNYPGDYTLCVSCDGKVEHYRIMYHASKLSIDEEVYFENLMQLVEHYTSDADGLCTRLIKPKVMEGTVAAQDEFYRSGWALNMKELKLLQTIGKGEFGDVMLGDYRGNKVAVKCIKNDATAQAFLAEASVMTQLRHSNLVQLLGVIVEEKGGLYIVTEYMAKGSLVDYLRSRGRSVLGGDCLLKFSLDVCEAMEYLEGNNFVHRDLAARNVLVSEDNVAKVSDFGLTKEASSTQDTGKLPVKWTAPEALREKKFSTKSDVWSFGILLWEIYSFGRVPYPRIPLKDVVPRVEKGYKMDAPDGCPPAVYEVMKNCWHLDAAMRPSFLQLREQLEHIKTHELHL

Tyrosine-protein kinase Blk (Homo sapiens), sequence (P51451 2-505 limits assumed): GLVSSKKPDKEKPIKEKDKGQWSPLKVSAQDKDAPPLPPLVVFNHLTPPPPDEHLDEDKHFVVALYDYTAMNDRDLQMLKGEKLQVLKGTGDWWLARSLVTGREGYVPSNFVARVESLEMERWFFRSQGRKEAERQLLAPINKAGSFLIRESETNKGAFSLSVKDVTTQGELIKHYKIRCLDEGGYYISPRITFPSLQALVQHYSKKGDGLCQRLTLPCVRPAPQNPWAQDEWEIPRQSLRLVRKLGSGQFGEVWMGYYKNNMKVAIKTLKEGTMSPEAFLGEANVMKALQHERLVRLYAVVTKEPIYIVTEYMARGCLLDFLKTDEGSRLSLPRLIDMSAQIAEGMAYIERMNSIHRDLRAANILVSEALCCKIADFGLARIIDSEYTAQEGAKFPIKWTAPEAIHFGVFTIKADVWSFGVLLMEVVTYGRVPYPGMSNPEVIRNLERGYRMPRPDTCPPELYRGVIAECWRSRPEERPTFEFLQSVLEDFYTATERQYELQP
Protein-tyrosine kinase 6 (Homo sapiens), sequence (Q13882 whole entry, looked up): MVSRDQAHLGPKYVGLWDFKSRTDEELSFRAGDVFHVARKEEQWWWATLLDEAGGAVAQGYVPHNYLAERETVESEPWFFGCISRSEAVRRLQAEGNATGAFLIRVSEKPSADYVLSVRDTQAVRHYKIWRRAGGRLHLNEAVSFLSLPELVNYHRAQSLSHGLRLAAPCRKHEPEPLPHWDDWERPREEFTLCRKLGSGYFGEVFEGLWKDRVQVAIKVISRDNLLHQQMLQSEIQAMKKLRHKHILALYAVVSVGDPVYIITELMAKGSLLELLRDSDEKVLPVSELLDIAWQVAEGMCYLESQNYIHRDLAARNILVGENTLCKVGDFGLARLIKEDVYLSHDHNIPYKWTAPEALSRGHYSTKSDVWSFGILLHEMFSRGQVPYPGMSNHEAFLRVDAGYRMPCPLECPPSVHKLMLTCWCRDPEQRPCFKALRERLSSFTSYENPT
Tyrosine-protein kinase receptor UFO (Homo sapiens), sequence (P30530 whole entry): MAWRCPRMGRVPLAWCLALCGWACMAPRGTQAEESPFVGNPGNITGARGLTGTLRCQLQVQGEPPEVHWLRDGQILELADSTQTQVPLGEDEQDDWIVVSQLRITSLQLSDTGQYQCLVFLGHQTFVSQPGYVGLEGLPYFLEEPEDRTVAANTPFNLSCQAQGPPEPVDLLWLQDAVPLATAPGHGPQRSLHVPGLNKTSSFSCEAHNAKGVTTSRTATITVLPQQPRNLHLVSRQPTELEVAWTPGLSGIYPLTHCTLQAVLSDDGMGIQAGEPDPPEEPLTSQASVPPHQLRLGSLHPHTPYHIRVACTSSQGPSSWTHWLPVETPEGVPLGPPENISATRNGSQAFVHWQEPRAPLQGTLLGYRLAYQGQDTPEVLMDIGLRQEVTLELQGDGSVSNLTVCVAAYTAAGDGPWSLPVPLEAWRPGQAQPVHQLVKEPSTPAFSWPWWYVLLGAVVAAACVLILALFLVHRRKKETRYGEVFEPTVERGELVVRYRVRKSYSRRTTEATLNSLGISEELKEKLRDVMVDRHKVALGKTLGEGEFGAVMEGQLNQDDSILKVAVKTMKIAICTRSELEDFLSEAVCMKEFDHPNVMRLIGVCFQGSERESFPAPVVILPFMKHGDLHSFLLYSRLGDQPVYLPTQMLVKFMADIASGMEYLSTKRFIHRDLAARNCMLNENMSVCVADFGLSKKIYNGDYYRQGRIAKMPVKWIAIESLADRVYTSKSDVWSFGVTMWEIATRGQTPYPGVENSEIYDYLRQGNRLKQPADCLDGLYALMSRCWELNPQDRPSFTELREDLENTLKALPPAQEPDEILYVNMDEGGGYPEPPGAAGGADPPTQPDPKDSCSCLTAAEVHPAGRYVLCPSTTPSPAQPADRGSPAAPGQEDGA
Tyrosine-protein kinase BTK (Homo sapiens), sequence (Q06187 whole entry): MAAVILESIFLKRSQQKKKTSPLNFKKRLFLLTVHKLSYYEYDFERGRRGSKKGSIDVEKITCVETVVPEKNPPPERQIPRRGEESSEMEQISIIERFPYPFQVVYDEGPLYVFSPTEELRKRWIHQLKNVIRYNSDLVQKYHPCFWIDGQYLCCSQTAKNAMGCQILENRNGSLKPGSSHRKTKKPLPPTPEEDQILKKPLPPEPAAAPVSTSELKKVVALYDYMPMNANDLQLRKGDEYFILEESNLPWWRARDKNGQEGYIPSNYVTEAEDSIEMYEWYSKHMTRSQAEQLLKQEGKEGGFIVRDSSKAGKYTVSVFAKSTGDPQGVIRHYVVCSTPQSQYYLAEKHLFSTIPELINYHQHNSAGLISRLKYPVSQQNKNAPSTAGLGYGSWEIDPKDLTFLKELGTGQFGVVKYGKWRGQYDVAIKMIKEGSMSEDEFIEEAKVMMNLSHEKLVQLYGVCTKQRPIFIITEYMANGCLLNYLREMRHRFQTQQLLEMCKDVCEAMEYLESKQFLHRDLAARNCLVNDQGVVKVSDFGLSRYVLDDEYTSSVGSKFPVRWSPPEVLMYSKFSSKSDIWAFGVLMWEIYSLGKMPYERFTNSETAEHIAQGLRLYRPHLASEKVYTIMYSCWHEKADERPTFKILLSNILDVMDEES

Compound	inhibition [1]	inhibition [2]	inhibition [3]	inhibition [4]	inhibition [5]	inhibition [6]	inhibition [7]	inhibition [8]	inhibition [9]	inhibition [10]
COc1cccc(Nc2nccc(-c3cnn4ncccc34)n2)c1	11.4%	2.91%	14%	9.52%	21.8%	1.39%	10.1%	0.35%	4.57%	4.74%
c1cnn2ncc(-c3ccnc(NCCCN4CCOCC4)n3)c2c1	-4.37%	1.7%	2.58%	-0.07%	2.01%	2.34%	3.25%	-1.19%	-2.44%	5.75%
CN(c1ccc(NC(=O)NCCN2CCOCC2)cc1)c1ccnc(Nc2ccc(CS(C)(=O)=O)cc2)n1	-4.88%	2.89%	8.61%	0.59%	22.6%	2.66%	8.9%	1.05%	2.3%	3.59%
CS(=O)(=O)CCNCc1ccc(-c2ccc3ncnc(Nc4ccc(OCc5cccc(C(F)(F)F)c5)cc4)c3c2)o1	-5.12%	2.51%	6.32%	3.21%	6.44%	2.67%	3.19%	-2.4%	0.46%	2.05%
Cc1nnc(-c2cccc(-c3ccc(C(=O)NCC4CC4)cc3)c2)o1	-8.4%	3.6%	1.41%	-0.51%	5.89%	6.64%	7.36%	0.03%	1.05%	7.99%
CS(=O)(=O)CCNCc1ccoc1-c1ccc2ncnc(Nc3ccc(OCc4ccccc4)cc3)c2c1	1.55%	0.99%	7.84%	1.55%	3.4%	1.71%	8.3%	0.01%	0.8%	2.96%
Cc1c2ccc(N(C)c3ccnc(Nc4cccc(S(N)(=O)=O)c4)n3)cc2nn1C	1.26%	5.04%	56.5%	-1.19%	17%	13.8%	51.2%	-2.88%	1.31%	5.79%
COc1ccc2ncn(-c3cc(O[C@H](C)c4ccccc4C(F)(F)F)c(C(N)=O)s3)c2c1	1.8%	-0.74%	2.3%	-0.1%	1.93%	-0.2%	-0.61%	-0.76%	-0.74%	-1.23%
NS(=O)(=O)c1ccc(N/N=C2\C(=O)Nc3ccc(C(=O)NCc4ccncc4)cc32)cc1	-5.22%	2.64%	13.4%	-3.52%	4.33%	1.97%	4.41%	0.85%	0.4%	2.94%
O=C(O[C@H]1CN[C@H](C#Cc2cc3ncnc(Nc4ccc5c(ccn5Cc5cc(F)ccc5F)c4)c3s2)C1)N1CCOCC1	-5.54%	2.36%	8.13%	4.47%	4.96%	3.43%	4.9%	0.02%	2.23%	3.21%
COc1cc(N2CCN(C(C)C)CC2)ccc1Nc1nc(Nc2cccc3ncccc23)c2cc[nH]c2n1	5.43%	0.1%	2.64%	5.26%	-0.89%	-1.05%	-2.93%	-0.29%	-0.05%	-1.28%
N#Cc1cccc(Nc2ncc(-c3ccccc3)o2)c1	-1.77%	2.28%	5.45%	5.35%	3.56%	3.51%	3.45%	1.01%	-0.7%	2.15%
CNC(=O)c1ncccc1Nc1nc(Nc2cc3c(cc2OC)CCCN3C(=O)CN(C)C)nc2[nH]ccc12	53.5%	2.8%	7.25%	3.62%	4.96%	4%	6.37%	0.46%	1.22%	2.99%
CCS(=O)(=O)c1ccc(OC)c(Nc2ncc(-c3cccc(C(C)=O)c3)o2)c1	-3.61%	4.6%	35.6%	-2.05%	15.7%	4.59%	18.7%	2.71%	8.89%	2.68%
N#Cc1ccc2c(-c3ccnc(NC4CC4)n3)c(-c3ccc(F)cc3)nn2c1	-4.53%	-1.08%	-3.55%	1.17%	2.56%	-1.17%	2.88%	-0.25%	-2.34%	1.65%
CC(C)c1ccc(-c2cc(-c3c[nH]nc3-c3ccccn3)ccn2)cc1	2.69%	1.02%	0.42%	-0.47%	2.05%	-0.52%	0.14%	-1.28%	-1.36%	1.02%

Compound	inhibition [1]	inhibition [2]	inhibition [3]	inhibition [4]	inhibition [5]	inhibition [6]	inhibition [7]	inhibition [8]	inhibition [9]	inhibition [10]
Fc1cccc(COc2ccc(Nc3ncncc3C#Cc3ccccc3)cc2Cl)c1	-6.13%	3.22%	3.19%	-2.36%	5.09%	6.04%	7.36%	1.18%	0.79%	2.79%
CN1CCN(Cc2ccc(-c3cc4ncnc(Nc5ccc(OCc6cccc(F)c6)c(Cl)c5)c4s3)o2)CC1	-0.55% and -6.25%	2.97% and 3.59%	13.3% and 15.7%	1.68% and 6.37%	5.03% and 3.73%	6.28% and 7.91%	29.5% and 33.2%	-0.21% and -0.71%	2.04% and 2.62%	2.47% and 5.63%
CNC(=O)c1sc(-n2cnc3cc(OC)c(OC)cc32)cc1OCc1ccccc1C(F)(F)F	-2.36%	3.39%	7.51%	4.57%	2.17%	0.08%	2.98%	0.62%	3.2%	3.42%
COc1ccccc1-c1cc(/C=C2\C(=O)Nc3ncc(Br)cc32)cc(Br)c1O	-1.51%	2.49%	10.7%	0.75%	6.48%	5.88%	3.92%	1.5%	2.07%	3.21%
COc1cccc(-n2ncc3c(N/N=C/c4ccc(C(=O)NCCN(C)C)cc4)ncnc32)c1	40.9%	18.1%	73%	9.47%	46.3%	9.98%	53.4%	1.25%	1.98%	3.74%
CC1=C(C(=O)Nc2ccc3[nH]nc(C)c3c2)C(c2ccc(C(F)(F)F)cc2)CC(=O)N1 (stereo not given)	-6.56%	3.36%	17%	-2.44%	4.58%	3.23%	23.5%	1.29%	2.32%	1.88%
COC(=O)Nc1nc2ccc(Oc3ccc(NC(=O)Nc4cc(C(F)(F)F)ccc4F)cc3)cc2s1	46.6%	0.64%	3.2%	0.05%	2.68%	1.06%	0.36%	-0.69%	-0.85%	4.36%
CC1(C)CC(n2cnc(-c3ccc(F)cc3)c2-c2ccnc(N)n2)CC(C)(C)N1	1.58%	0.51%	1.43%	-2.57%	1.06%	-2.17%	1.66%	-1.42%	-1.35%	-0.2%
FC(F)(F)CNc1nccc(-c2cnn3ncccc23)n1	-3.11%	1.37%	2.35%	4.12%	2.03%	-1.25%	3.34%	0.18%	0.42%	2.81%
CS(=O)(=O)Nc1ccc(-c2ccc3c(NC(=O)C4CC4)n[nH]c3c2)cc1	0.24%	2.19%	9.5%	-5.43%	4.64%	1.77%	2.53%	1%	1.7%	3.59%
CN1CCC(C(=O)Nc2n[nH]c3nc(-c4ccc(O)cc4)c(Br)cc23)CC1	-2.51% and -3.39%	-0.49% and 1.32%	0.8% and 4.39%	4.12% and 2.58%	3.63% and 4.39%	4.15% and 1.12%	9.38% and 6.4%	-3.39% and 0.29%	-2.64% and 0.46%	-0.63%
CCn1c(-c2nonc2N)nc2cncc(C(=O)NCCNC)c21	-6.19%	3.13%	5.42%	3.81%	5.15%	2.42%	5.45%	-1.55%	0.11%	3.43%
Cc1cc(O)cc(C)c1/C=C/c1cncc(C(N)=O)c1	-0.54%	3.77%	23%	5.58%	37.5%	22.2%	72.8%	-0.17%	2.64%	4.27%
Nc1nccc(-c2c(-c3ccc(F)cc3)ncn2C2CCNCC2)n1	8.06% and 1.45%	-1.45% and 0.8%	-0.17% and 2.22%	1.14% and -5.53%	-1.15% and 0.2%	-3.88% and 1.44%	2.01% and 4.41%	-0.49% and -0.93%	-0.59% and 0.22%	-4.42% and 4.09%
COC(=O)Nc1nc2cc(Oc3ccc(NC(=O)Nc4ccccc4)cc3)ccc2[nH]1	-3.64%	2.65%	3.63%	3.17%	3.73%	1.45%	2.78%	0.55%	0.58%	4.95%
